The values that follow come from PubChem BioAssay (Tox21).

Several values for one entry are separate records, joined by “and”; a condition that tells them apart may be missing. Equal values may be shown once. A number with no mark means an inactive call. Inconclusive results are not listed. Activity calls are given as the source filed them. Unless noted, calls come from the whole dose curve; as a rule, active = well fitted curve in the direction sought with a large enough effect in the repeat runs; inconclusive = weak or mixed curves; inactive = no such curve, though single readings can be large; an effect the other way counts as inactive or inconclusive.

Test [1] in a line: qHTS assay for small molecule agonists of the p53 signaling pathway (AID 651631; calls by dose curve; note: nearly all actives have a fitted effect of over 15% in size; note: potency is the fitted concentration of half-maximal effect). In outline: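 p53RE-bla HCT-116 cells; compounds 16 h, 37 °C; LiveBLAzer B/G FRET substrate 2 h RT; fluorescence intensity read-out, qHTS format.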
For orientation: In qHTS, concentration-response curves come from the screen itself.

A short description of test [2]: qHTS assay for small molecules that induce genotoxicity in human embryonic kidney cells expressing luciferase-tagged ATAD5 (AID 651632). Note: nearly all actives have a fitted effect of over 15% in size. Note: potency is the fitted concentration of half-maximal effect. The essentials:
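Increased luciferase signal from ATAD5-tagged reporter cells indicates DNA-damage-driven ATAD5 induction. HEK293T cells are treated for 16 hr at 37C before detection with Amplite.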

Test [3] can be described thus: qHTS assay for small molecule agonists of the p53 signaling pathway - cell viability (AID 651633; calls by dose curve;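 note: p53RE-bla HCT reporter cells with a stable beta-lactamase p53 reporter; series mostly up to about 83 µM; nearly all actives have a fitted effect of over 30% in size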). In outline: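 p53RE-bla cells were treated with compound for 16 hours at 37 C. Cytotoxicity was then measured as CellTiter-Glo luminescence after 30 min at room temperature.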
The nature of test [4]: qHTS assay for small molecules that induce genotoxicity in human embryonic kidney cells expressing luciferase-tagged ATAD5 - cell viability (AID 651634; calls by dose curve; note: nearly all actives have a fitted effect of over 25% in size; note: potency is the fitted concentration of half-maximal effect). In outline:
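Cytotoxicity counterscreen in HEK293T cells bearing an ATAD5-luciferase reporter: live-cell protease activity measured by CellTiter-Fluor fluorescence after 15.5 hr compound exposure.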

Test [5] can be described thus: qHTS assay for small molecule disruptors of the mitochondrial membrane potential - cell viability (AID 720634; calls by dose curve;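 note: human HepG2 liver cancer cells; series mostly up to about 83 µM; nearly all actives have a fitted effect of over 20% in size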). The essentials: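 After overnight attachment at 37 C, HepG2 cells received compound or DMSO vehicle for 1 hr. Viability is then taken from ATP-driven luminescence following a 30 min room-temperature CellTiter-Glo step.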
Test [6] in a line: qHTS assay for small molecule disruptors of the mitochondrial membrane potential (AID 720635). Note: potency is the fitted concentration of half-maximal effect. In outline: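 HepG2 cells exposed to compound 1 hr at 37C, then Mito-MPS dye 30 min. Ratio read of aggregate (540/590 nm) versus monomer (490/535 nm) fluorescence.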
The nature of test [7]: qHTS assay to test for compound auto fluorescence at 590 nm (red) in HepG2 cells (AID 720674). The essentials:
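Seeding: 2,000 HepG2 cells/well, MEM/10% FBS, overnight 37 C. Dosing: compound vs DMSO. Incubation: 1 hr, 37 C, 5% CO2. Read: fluorescence 540 ex/590 em, Rose Bengal sodium as red reference.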

Test [8] in a line: qHTS assay to test for compound auto fluorescence at 535 nm (green) in HepG2 cells (AID 720675).
Test [9] in a line: qHTS assay to test for compound auto fluorescence at 460 nm (blue) in HEK293 cells (AID 720678). The essentials: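 After cell attachment (4-5 hr, 37C), compounds were pinned onto HEK293 monolayers in 10% dialyzed FBS medium. The blue channel (405/460 nm) was read following overnight culture. Equivalency was calculated against triamterene.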
Test [10] can be described thus: qHTS assay to test for compound auto fluorescence at 590 nm (red) in HEK293 cells (AID 720679). In outline: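 Plates of HEK293 cells (10% dialyzed FBS) are treated with 23 nL compound or DMSO vehicle after a 4-5 hr attachment period, incubated overnight at 37C, and read for red fluorescence at 540/590nm.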
% is set by controls: 0 for no effect and ±100 for the full control effect.

As for `OCc1ccccc1O`, the Potency result in [1], in test [2], in [3], in test [4], in test [5] and in [6] was “inactive” throughout. For the same compound, the call in test [7], in test [8], in test [9] and in test [10] was inactive.

`C=Cc1ccccc1`: the Potency entry in [1], in test [2], in test [3], in test [4], in test [5] and in [6] was “inactive” each time. Also, the compound was called inactive in [7], in test [8], in test [9] and in test [10].

Regarding `C=CC(C)(O)CC/C=C(\C)CCC=C(C)C` (configuration not stated), the Potency result in test [1], in test [2], in test [3], in [4] and in test [5] was “inactive” each time. Also, the Potency in test [6] is 12.4 µM (active) and 27.3 µM (active). Moreover, the compound was classed as inactive in test [7], in test [8], in [9] and in [10].

With `CCCCc1ccc2nc(NC(=O)OC)[nH]c2c1`, the Potency is 50.7 nM (active) in [1], 804 nM (active) in test [2], 90.2 nM (active) in test [4] and 254 nM (active) in [6]. The Potency result in test [3] and in test [5] was “inactive” each time. Moreover, the fluorescence, relative to Rose Bengal in test [7] was -0.46% [at 18.6 µM]. Besides, in test [8], the fluorescence, % of fluorescein control is 0.0726% [at 18.6 µM]. Further, the fluorescence, % of triamterene in [9] was -0.014% [at 18.6 µM]. Besides, in [10], the fluorescence, % of fluorescent control is 0.021% [at 18.6 µM].

Consider `Nc1cccc(S(=O)(=O)O)c1`, for which the Potency result in test [1], in [2], in test [3], in test [4] and in test [5] was “inactive” throughout. For the same compound, in test [6], the Potency is 97.2 nM (active). Also, the outcome in [7], in test [8], in test [9] and in test [10] was inactive.

For the compound `CC1=C(O)C(=O)OC1C` (configuration not stated), the Potency entry in test [1], in test [2], in test [3], in test [4], in test [5] and in test [6] was “inactive” throughout. Besides, the call in test [7], in test [8], in test [9] and in test [10] was inactive.

As for `CC/C=C\CCOC(=O)CCCCC`, the Potency result in test [1], in test [2], in test [3], in test [4], in [5] and in test [6] was “inactive” in each case. Also, the outcome in test [7], in [8], in test [9] and in test [10] was inactive.

Take `CCN1CC(CCN2CCOCC2)C(c2ccccc2)(c2ccccc2)C1=O` (configuration not stated): the Potency result in [1], in test [2], in test [3], in test [4], in [5] and in test [6] was “inactive” throughout. In addition, the call in test [7], in test [8], in [9] and in test [10] was inactive.

Take `NCCCN1CCN(CCCN)CC1`: the Potency entry in [1], in test [2], in test [3], in test [4], in test [5] and in test [6] was “inactive” in each case. The result in [7], in test [8], in test [9] and in test [10] was inactive.

Regarding `O=Cc1ccc(F)c(Br)c1`, the Potency entry in test [1], in test [2], in test [3], in test [4], in test [5] and in test [6] was “inactive” throughout. Also, the compound was classed as inactive in test [7], in [8], in test [9] and in test [10].

`CN1CCN(c2c(F)cc3c(=O)c(C(=O)O)cn4c3c2SCC4)CC1`: the Potency entry in test [1], in test [2], in test [3], in [4], in [5] and in [6] was “inactive” in each case. For the same compound, the outcome in test [7], in [8], in test [9] and in [10] was inactive.

With `CC(C)CCCCCCc1ccc(OCCOCCO)cc1`, the Potency result in [1], in test [2], in [3], in test [4], in test [5] and in test [6] was “inactive” each time. Also, the call in test [7], in test [8], in test [9] and in [10] was inactive.

As for `CC(C)(C)c1ccc(OC(=O)c2ccccc2O)cc1`, the Potency result in test [1], in test [3], in test [4] and in test [5] was “inactive” throughout. Further, the results for the Potency in [2] and in test [6] were 21700 nM (active) and 24300 nM (active), respectively. Besides, the result in test [8], in test [9] and in test [10] was inactive.

`CC/C=C\CCOC(=O)C(C)C`: the Potency result in [1], in test [2], in test [3], in test [4] and in test [5] was “inactive” in each case. Besides, the compound was classed as inactive in [7], in [8], in test [9] and in test [10].

For the compound `Cc1cccc(C)c1NC(=O)CN1CCCCCC1`, the Potency result in [1], in [2], in test [3], in [4] and in test [5] was “inactive” each time. Moreover, the compound was called inactive in [7], in test [8], in test [9] and in test [10].

With `CCOC(=O)[C@H](CCc1ccccc1)N[C@@H](C)C(=O)N1Cc2cc(OC)c(OC)cc2C[C@H]1C(=O)O`, the Potency entry in test [1], in [2], in test [3], in [4], in [5] and in test [6] was “inactive” each time. The compound was classed as inactive in [7], in test [8], in test [9] and in test [10].

Turning to `Cc1cc(S(=O)(=O)O)c(N)cc1Cl`, the Potency entry in test [1], in test [2], in test [3], in [4], in test [5] and in test [6] was “inactive” each time. Also, the compound was called inactive in test [8], in test [9] and in [10].

As to `NCCC(O)(P(=O)(O)O)P(=O)(O)O`, the Potency entry in test [1], in test [2], in test [3], in [4], in test [5] and in [6] was “inactive” throughout. Moreover, the call in test [8], in test [9] and in [10] was inactive.

Take `COC(=O)c1ccc(OC)cc1`: the Potency result in [1], in test [2], in [3], in test [4], in test [5] and in test [6] was “inactive” each time. The result in test [7], in test [8], in [9] and in test [10] was inactive.

For `Cc1ccccc1C(=O)Nc1ccc(C(=O)N2CCCC(O)c3cc(Cl)ccc32)c(C)c1` (configuration not stated), the Potency entry in [1], in test [2], in test [3], in [4] and in test [5] was “inactive” each time. Further, the Potency in test [6] was 10600 nM (active). The compound was classed as inactive in test [7], in test [8], in test [9] and in test [10].

As for `OCCN1CCN(CCO)CC1`, the Potency entry in test [1], in [2], in test [3], in test [4] and in test [5] was “inactive” in each case. The result in test [7], in test [8], in test [9] and in [10] was inactive.

On to `CCCCCCC`, for which the Potency result in test [1], in test [2], in test [3], in [4], in test [5] and in [6] was “inactive” throughout. Further, the compound was called inactive in test [8], in test [9] and in test [10].

`COC(=O)C(C)O` (configuration not stated): the Potency result in test [1], in [2], in test [3], in test [4], in test [5] and in [6] was “inactive” each time. The compound was called inactive in [8], in test [9] and in [10].
